What all share (assay type): functional
For assay [1], the system named is Plasmodium falciparum. The experiment in a line: GSK_TCMDC: Inhibition of Plasmodium falciparum 3D7 in whole red blood cells, using parasite LDH activity as an index of growth. Test compounds present at 2uM.
In assay [2] the test system is Plasmodium falciparum. The experiment in a line: GSK_TCMDC: Inhibition of Plasmodium falciparum Dd2 in whole red blood cells, using parasite LDH activity as an index of growth. Test compounds present at 2uM.
For assay [3], the system named is HepG2. Put plainly: GSK_TCMDC: Percent inhibition of human HepG2 cell line. Test compounds present at 10uM.

Molecules are shown by their SMILES.

Consider `O=C(Nc1ccc(C(=O)Oc2cccc3ccccc23)cc1)N[C@@H](Cc1ccc(O)cc1)C(=O)NC1CCN(Cc2ccc(O)cc2)C1.O=C(O)C(F)(F)F` (stereo partly drawn), for which the Inhibition was determined as 87% in assay [1], 0% in assay [2] and 0% in assay [3].

As for `O=C(C=Cc1cccs1)Nc1ccc(-c2nc3ccccc3[nH]2)cc1`, the Inhibition in assay [1] was 83%; in assay [2], 3%; in assay [3], 0%.

Regarding `COc1cc(N(C)Cc2cnc3nc(N)nc(N)c3n2)cc(OC)c1OC`, the Inhibition amounted to 95% in assay [1], 2% in assay [2] and 32% in assay [3].

For the compound `C=CCn1c(=N)c(C(=O)NCc2ccc(F)cc2)cc2c(=O)n3cccc(C)c3nc21`, the Inhibition in assay [1] is reported as 92%; in assay [2], 11%; in assay [3], 16%.

Consider `COc1csc2cc(Br)ccc12`, for which the Inhibition in assay [1] came to 100%; in assay [2] it was 0%; in assay [3] it was 6%.

With `FC(F)(F)c1ccc(-c2ccc(CNC3CCN(CCN4CCOCC4)CC3)cc2)cc1`, the Inhibition in assay [1] came out at 100%; in assay [2], 74%; in assay [3], 44%.

As to `C=CCn1c(Cc2ccccc2)nnc1Sc1ccc(C#N)c([N+](=O)[O-])c1`, the Inhibition in assay [1] amounted to 86%; in assay [2] it was 43%; in assay [3], 7%.

As to `COc1ccc(/C=C/C(=O)N2CCc3cc4nccc(N5CCN6CCC[C@H]6C5)c4cc32)cc1`, the Inhibition in assay [1] was 100%; in assay [2] it was 98%; in assay [3], 0%.

As to `N#Cc1ccc(-c2ccc(OCC(O)CN3CCCN(C(=O)C(c4ccc5c(c4)OCO5)N4CCN(C/C=C/c5ccccc5)CC4)CC3)cc2)cc1` (stereo not drawn), the Inhibition in assay [1] is 99%; in assay [2], 77%; in assay [3], 25%.

Regarding `COc1cc(NC(=O)NC(CCN2CCC3(CCc4ccccc43)CC2)c2ccc(Cl)c(Cl)c2)cc(OC)c1OC` (stereo not drawn), the Inhibition turned out to be 90% in assay [1], 66% in assay [2] and 66% in assay [3].

Regarding `O=C1CC(C(=O)Nc2cccc(-c3cccc(-c4nc5ccccc5[nH]4)c3)c2)c2ccccc2N1` (stereo not drawn), the Inhibition in assay [1] was 84%; in assay [2] it was 32%; in assay [3], 0%.

As to `Br.CC1(C)NC(N)=NC(=N)N1OCCCOc1cc(Cl)cc(Cl)c1`, the figures for the Inhibition in assay [1], in assay [2] and in assay [3] were 95%, 97% and 62%, respectively.

As for `CC(C)CNC(=S)N1CCCN(c2nc3ccc(Cl)cc3s2)CC1`, the values for the Inhibition in assay [1], in assay [2] and in assay [3] were 95%, 11% and 28%, respectively.

With `CN/C(=C\[N+](=O)[O-])NCCSCc1cc(C)c(CN(C)C)s1`, the Inhibition is recorded as 98% in assay [1], 96% in assay [2] and 48% in assay [3].

For the compound `COc1ccc2nccc([C@@H](O)CN3CCC(NCc4ccc5c(c4)NC(=O)C(C)(C)O5)CC3)c2c1.O=C(O)C(=O)O`, the Inhibition in assay [1] turned out to be 100%; in assay [2], 70%; in assay [3], 6%.

As to `Cc1cccc2nc(-c3ccc(-c4cccc(CNCc5ccc(S(C)(=O)=O)cc5)c4)s3)[nH]c12.O=C(O)C(F)(F)F`, the Inhibition in assay [1] was 100%; in assay [2], 91%; in assay [3], 31%.

Take `CCN(CC)CCCNCc1ccc(-c2ccc(C(F)(F)F)cc2)cc1`: the Inhibition in assay [1] came out at 95%; in assay [2], 35%; in assay [3], 53%.

`CCOc1ccc(Br)cc1/C=C/C(=O)Nc1ccc(C2CCN(C)CC2)cc1`: the Inhibition in assay [1] came out at 100%; in assay [2], 71%; in assay [3] it was 30%.

Take `NC(=O)c1ccsc1NC(=O)CNC(c1ccc(F)cc1)c1cccs1` (stereo not drawn): the values for the Inhibition in assay [1], in assay [2] and in assay [3] were 92%, 71% and 31%, respectively.

`CCCCn1c(N)c(N(Cc2ccco2)C(=O)C=Cc2cc(OC)c3c(c2)OCCO3)c(O)nc1=O`: the figures for the Inhibition in assay [1], in assay [2] and in assay [3] were 85%, 94% and 4%, respectively.

For `Cn1cncc1C(=O)NC1CCN(c2ccnc(Nc3ccc(F)cc3)n2)C1` (stereo not drawn), the Inhibition in assay [1] was found to be 97%; in assay [2], 83%; in assay [3], 2%.

Consider `O=C(Nc1ccc(N2CCN(c3ncccc3C(F)(F)F)CC2)nc1)c1cccs1`, for which the Inhibition in assay [1] is listed as 83%; in assay [2], 40%; in assay [3], 7%.

As for `Cl.O=C(N[C@@H](Cc1cc(F)cc(F)c1)[C@H](O)CNCc1cccc(C(F)(F)F)c1)c1cc(C2CCCC2)cc(N2CCCC2=O)c1`, the Inhibition in assay [1] is recorded as 95%; in assay [2], 45%; in assay [3], 37%.

For `COc1ccc(NC(=O)N2CCc3ccc(OCCN(C(C)C)C(C)C)cc32)cc1C(F)(F)F.O=C(O)C(F)(F)F`, the Inhibition in assay [1] came to 90%; in assay [2] it was 6%; in assay [3], 0%.

As for `COc1ccc(-c2cccc(NC(=O)c3ccc(F)cc3)c2)cc1CN1CCCN(C)CC1.O=C(O)C(F)(F)F`, the Inhibition worked out at 100% in assay [1], 35% in assay [2] and 26% in assay [3].

Regarding `CSc1nnc2n(Cc3ccccc3)c(=O)c3c(n12)-c1ccccc1CC31CCCCC1`, the Inhibition in assay [1] is listed as 93%; in assay [2], 0%; in assay [3], 0%.

As for `CN(C)CCNC(=O)c1ccc(-c2ccc3c(Nc4ccccc4)c(C(N)=O)cnc3c2)cc1`, the Inhibition in assay [1] is listed as 99%; in assay [2], 68%; in assay [3], 9%.

As to `Cc1ccc2c(=NN=Cc3cccc(F)c3)cc(C)[nH]c2c1`, the Inhibition in assay [1] was 96%; in assay [2] it was 66%; in assay [3], 34%.

Turning to `CCOC(=O)N1CCC(NC(=O)c2ccc(C(C)(C)C)cc2OC)CC1`, the results for the Inhibition in assay [1], in assay [2] and in assay [3] were 88%, 0% and 0%, respectively.

Turning to `Cc1cc2[nH]c(-c3ccc(C(=O)NCCCN4CCN(c5cccc(Cl)c5)CC4)s3)nc2cc1Cl`, the values for the Inhibition in assay [1], in assay [2] and in assay [3] were 100%, 93% and 7%, respectively.

For `CCOc1c(N2CCN(CCCCNC(=O)c3ccc(NC(=O)c4ccc(Cl)cc4)cc3)CC2)ccc2ccccc12.Cl`, the Inhibition is reported as 100% in assay [1], 45% in assay [2] and 18% in assay [3].

One may read the Inhibition as the share of the control response that was lost under treatment. Read a high Inhibition as a strong effect.

(Values after ChEMBL document CHEMBL1157539, “Thousands of chemical starting points for antimalarial lead identification” (Nature, 2010).)
